In the supplement of paper PMC10338343:
± gives the standard deviation.

System: MILI (PIWIL2) piRISC loaded with piRNA #1 (26 nt)
Experiment: pre-steady-state target cleavage rate (min^-1); guide: piRNA #1 5'p-UGAGGUAGUAGGUUGUAUAGUAUCCA; MIWI and MILI are mouse PIWI proteins and EfPiwi is from a freshwater sponge; tags in brackets are library labels; higher = faster piRNA-guided slicing of the target
Conditions: auxiliary factor: 500 nM mouse GTSF1
Description: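 Cleave-'n-Seq: a library of target RNAs (target site embedded in constant flanks, ACAGCATTCCGCGTTAGTGATATCCG... 5' flank; DNA-blocked outside the site) at 0.1 nM was incubated with 1 nM active mouse MILI or MIWI piRISC (synthetic 5'-monophosphorylated piRNA guide) with or without 500 nM mouse GTSF1 at 33 °C for 1 min to 16 h. Uncleaved targets were sequenced and normalised to non-target controls, and the pooled three trials were fitted to a burst-and-steady-state model to give the pre-steady-state cleavage rate (min^-1; k3 is constrained to at most 1e-4). Sequence is the target site only; target names encode pairing extent (gX:gY) and contiguous / 1-mismatch / 2-mismatch / bulge geometry. Fits with R² ≤ 0 are excluded.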

Sequence | pre-steady-state target cleavage rate
GGAGACCAUACUAUACAACCUACUACCUCCA | 0.137 ± 0.018
GGAGACCAUACAAUACAACCUACUACCUGA | 0.12 ± 0.019
GGAGACCUAUGUAUACUAGCUACUACCUCA | 0.0336 ± 0.0059
GGAGACCAAACUAUUCAACCUACUACCUCA | 0.217 ± 0.047
GGAGACCAUUCUAUACAACCUACUUCCUCA | 0.0522 ± 0.0086
GGAGACCUAUGUAUACAACCGACUACCUCA | 0.00448 ± 0.0021
GGAGACCUAUCUAUACAACCUACUACGAGA | 0.0633 ± 0.017
GGAGACCAUACUAUACAACCUACUACUCA | 0.204 ± 0.026
GGAGAGGAUACUAUACAACCUAGCUACCUCA | 0.0538 ± 0.0062
GGAGAGGAUACUAUACAACCUAUUACCUCA | 0.174 ± 0.018
GGAGACCUAUGAAUAGAAGCUACUACCUCA | 0.0046 ± 0.0022
GGAGAGGAUACUAUACAACCUACUUCCUCA | 0.0124 ± 0.0047
GGAGACCUAGCUAUACAACCUACUACCUCA | 0.0862 ± 0.027
GGAGACCUAUGUAUAAAACCUACUACCUCA | 0.0488 ± 0.0094
GGAGAGGAUACUAUACUUGCUACUACCUCA | 0.0407 ± 0.0049
GGAGAGGAUACUAUACAACCUACUUACCUCA | 0.162 ± 0.015
GGAGACCAUAUCUAUACAACCUACUACCUCA | 0.138 ± 0.015
GGAGACCUAUGUGAUACAACCUACUACCUCA | 0.0354 ± 0.0073
GGAGACCUAUCUAUUCAACCUACUACCUGA | 0.0654 ± 0.014
GGAGACCUAUCUAAACAACCUACAACCUCA | 0.0563 ± 0.0063

Sequence | pre-steady-state target cleavage rate
GGAGACCUAACUAUACAACCUACUACCUACA | 0.165 ± 0.023
GGAGACGAUACUAUCAACCUACUACCUCA | 0.14 ± 0.012
GGAGACGAUACUAUACAACCUGACUACCUCA | 0.00401 ± 0.0024
GGAGACCAUUCUUUACAACCUACUACCUCA | 0.0902 ± 0.012
GGAGACCUAUGUAUACAACCUACUACCUACA | 0.0588 ± 0.0083
GGAGACCUAUGAAUACUACCUACUACCACA | 0.00343 ± 0.0025
GGAGACCUUACUAUAGCAACCUACUACCUCA | 0.127 ± 0.012
GGAGACCUAUGUAUACAACUUACUACCUCA | 0.0134 ± 0.0024
GGAGACCAUACUAUACAAGCUACAACCUCA | 0.212 ± 0.022
GGAGACCUAACUAUACAACCUACUACCCCA | 0.195 ± 0.058
GGAGACCUAACAAUACAAGCUACUACCUCA | 0.22 ± 0.029
GGAGACCUAACUAAACUACCUACUACCUCA | 0.0594 ± 0.017
GGAGACCUUAGUAUACAUCCUACUACCUCA | 0.126 ± 0.018
GGAGACCUUACUAUUCAACGUACUACCUCA | 0.0187 ± 0.0035
GGAGACCUAACUAUACAACCUACUAUCUCA | 0.0721 ± 0.017
GGAGACCUUACUAUUCAACCUAGUACCUCA | 0.0486 ± 0.011
GGAGAGGAUUCUUUACAACCUACUACCUCA | 0.167 ± 0.013
GGAGAGGAUAGUAUACUACCUACUACCUCA | 0.0295 ± 0.0076
GGAGACCUAUGAAUACAACCUACUACGCUCA | 0.0107 ± 0.0039
GGAGACCAUACUAUACUACCUACUUCCUCA | 0.0579 ± 0.011
